Source: PubChem BioAssay
TDP1 cell noCPT: qHTS for Inhibitors of human tyrosyl-DNA phosphodiesterase 1 (TDP1): qHTS in cells in absence of CPT. DT40 Tdp1-/- hTDP1 cells, no CPT, ATP luminescence, 48 h. Potency, µM (top dose mostly 46.2 µM), inactives show at the highest dose activity change, negative = growth inhibition, actives largely listed as inhibitors. 420,000 tested, 15% active; note: potency is the fitted concentration of half-maximal effect; nearly all actives have a fitted effect of over 55% in size
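Growth kinetics read by CellTiter-Glo luminescence after ≥48 hr at 37 °C. Cells: DT40 Tdp1-/- stably carrying human TDP1, 400 per well, compound exposure in the absence of CPT (DMSO vehicle).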
IL-1B inflam inh: qHTS for Inhibitors of Inflammasome Signaling: IL-1-beta AlphaLISA Primary Screen; THP-1 LPS/ATP IL-1B secretion, AlphaLISA, 16 h; active compounds read low; activity change, % at 57.5 µM; 360,000 tested, 4.7% active; AID 743279, 2014; in the data active = activity change below about -50%; inconclusive = mostly about -30% to -49%
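THP-1 cells pretreated 1 hr with compounds (up to 57.5 uM final), then stimulated with LPS (250 ng/mL final) plus ATP (1.25 mM final); secreted IL-1B measured by AlphaLISA after 16 hr, decreased signal indicating inhibition.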
HT1080 IDH1KD tx: qHTS for induction of synthetic lethality in tumor cells producing 2HG: qHTS for the HT-1080-IDH1KD cell line; Potency, µM (highest dose often 46.1 µM), inactives show at the highest dose activity, negative = toxicity, usual class: cytotoxic; 360,000 tested, 2% active; HT-1080 IDH1 knockdown viability, ATP luminescence, 48 h; AID 686971, 2013;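 note: potency is the fitted concentration of half-maximal effect; 0% = DMSO wells and -100% = cell-free medium wells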
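Viability of IDH1-knockdown HT-1080 fibrosarcoma cells was assessed by CellTiter-Glo after 48 h at 37 °C with titrated compound; concentration-effect curves were classified by fit quality and response size.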
HT1080-NT tox: qHTS for induction of synthetic lethality in tumor cells producing 2HG: qHTS for the HT-1080-NT fibrosarcoma cell line | HT-1080-NT fibrosarcoma viability, CellTiter-Glo ATP luminescence, 48 h | Potency, µM (doses to about 46.1 µM), without a hit: at the top dose activity, negative = less viability, hits mostly cytotoxic | 360,000 tested, 1.6% active | AID 686970, 2013;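 note: NT is the 2HG producing partner of a matched IDH1 knockdown line; potency is the fitted concentration of half-maximal effect; 0% = DMSO-treated cells and -100% = media-only wells without cells; nearly all actives have a fitted effect of over 55% in size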
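Viability of the 2HG-overproducing fibrosarcoma line after 48 hours of compound exposure at 37 degrees C was determined by luminescence with CellTiter-Glo, and concentration-effect curves were then fitted and categorized.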
TDP1 cell CPT: qHTS for Inhibitors of human tyrosyl-DNA phosphodiesterase 1 (TDP1): qHTS in cells in presence of CPT | chicken DT40 Tdp1-/-;hTDP1 cells + 20 nM CPT, ATP luminescence, 48 h | Potency, µM (titrated, usually from 46.2 µM), for inactives: at the top dose activity change, negative = growth inhibition, hits mostly inhibitors | 420,000 tested, 12% active | AID 686979, 2013; note: potency is the fitted concentration of half-maximal effect; nearly all actives have a fitted effect of over 55% in size
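Cell growth measured by CellTiter-Glo luminescence after a minimum 48 h, 37 C compound exposure with 20 nM CPT in Tdp1-knockout DT40 cells stably expressing hTDP1, seeded 400/well; qHTS titration format.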
Numbers without * were called inactive; [ ] = another dose, or the depositor's remark. A selection: hits, their analogues and other compounds. The true share with any hit is near 19%. Unless noted, calls come from the whole dose curve; as a rule, active = well fitted curve in the direction sought with a large enough effect; inconclusive = small, poorly fitted or top-dose-only effect, or another doubt; inactive = no such curve, though single readings can be large; an effect the other way counts as inactive or inconclusive. Unless noted, % is set by controls: 0 for no effect and ±100 for the full control effect.

Results for CCOC(=O)c1cc2c(c(-c3cccc(-c4cc5ccccc5o4)c3)n1)[C@@H](CCO)N(S(=O)C(C)(C)C)C2 (some centres not stated) ?
TDP1 cell noCPT: inconclusive; IL-1B inflam inh: -15; HT1080 IDH1KD tx: inconclusive; HT1080-NT tox: inconclusive; TDP1 cell CPT: -20%

Results for Cc1cc(C)cc(N2C(N)=NC(N)=NC2c2cccc(Cl)c2)c1 (configuration not stated) ?
TDP1 cell noCPT: 5.2µM*; IL-1B inflam inh: -54*; HT1080 IDH1KD tx: inconclusive; HT1080-NT tox: inconclusive; TDP1 cell CPT: inconclusive

Results for COc1ccc(-c2noc(CN(C(=O)c3c(-c4ccccc4Cl)noc3C)C(C)C)n2)cc1 ?
TDP1 cell noCPT: 23µM*; IL-1B inflam inh: -5; HT1080 IDH1KD tx: -12%; HT1080-NT tox: 0%; TDP1 cell CPT: 16µM*

Results for Nc1c(C(=O)Nc2ccc3c(c2)OCCO3)nnn1Cc1ccc(Cl)cc1 ?
TDP1 cell noCPT: -22%; IL-1B inflam inh: 4; HT1080 IDH1KD tx: -7%; HT1080-NT tox: -17%; TDP1 cell CPT: -17%

Results for O=c1c2ccccc2[nH]c2ccc(F)cc12 ?
TDP1 cell noCPT: 9.2µM*; IL-1B inflam inh: -22; HT1080 IDH1KD tx: -3%; HT1080-NT tox: -4%; TDP1 cell CPT: 21µM*

How did CC(=O)[C@H]1CC[C@H]2[C@@H]3C[C@H](C)C4=CC(=O)CC[C@]4(C)[C@H]3[C@@H](O)C[C@]12C do in these assays?
TDP1 cell noCPT: inconclusive; IL-1B inflam inh: inconclusive; HT1080 IDH1KD tx: -2%; HT1080-NT tox: 1%; TDP1 cell CPT: inconclusive

Results for O=C(c1ccc2c(c1)N(Cc1cccc(Cl)c1)C(=O)c1ccccc1S2=O)N1CCN(c2cccc(C(F)(F)F)c2)CC1 (configuration not stated) ?
TDP1 cell noCPT: 10µM*; TDP1 cell CPT: 16µM*

What do the screens show for `CCOC(=O)C1=C(CN2CCN(c3cc(C)ccc3C)CC2)NC(=O)NC1c1ccc(Cl)cc1` (configuration not stated)?
TDP1 cell noCPT: 16µM*; TDP1 cell CPT: inconclusive

What do the screens show for `O=C(NCC1CCCCC1)c1ccc(F)cc1Cl`?
TDP1 cell noCPT: -21%; IL-1B inflam inh: -11; HT1080 IDH1KD tx: 11%; HT1080-NT tox: 15%; TDP1 cell CPT: 6%

How did N/C(=N\OC(=O)CC(c1ccccc1)c1ccccc1)c1cccnc1 do in these assays?
TDP1 cell noCPT: inconclusive; IL-1B inflam inh: inconclusive; HT1080 IDH1KD tx: inconclusive; HT1080-NT tox: inconclusive; TDP1 cell CPT: 12µM*

What do the screens show for `Cc1nn(-c2ccccc2)nc1C(=O)NNC(=O)c1ccc(C(F)(F)F)cc1`?
TDP1 cell noCPT: -20%; IL-1B inflam inh: 5; HT1080 IDH1KD tx: 0%; HT1080-NT tox: 0%; TDP1 cell CPT: -9%

How did CCOc1ccc2nc(C)cc(C(=O)O)c2c1 do in these assays?
TDP1 cell noCPT: 0%; IL-1B inflam inh: -9; HT1080 IDH1KD tx: 1%; HT1080-NT tox: 10%; TDP1 cell CPT: -11%

What do the screens show for `Cc1cccc(NC(=O)c2ccc3c(c2)OCCO3)c1`?
TDP1 cell noCPT: inconclusive; IL-1B inflam inh: 1; HT1080 IDH1KD tx: -24%; HT1080-NT tox: inconclusive; TDP1 cell CPT: -25%

Results for Cc1ccc(-c2nc(C(=O)NCCCN(C)C)cc3c2[nH]c2ccccc23)cc1 ?
TDP1 cell noCPT: 23µM*; IL-1B inflam inh: -17; HT1080 IDH1KD tx: inconclusive; HT1080-NT tox: inconclusive; TDP1 cell CPT: inconclusive

How did COc1ccc(C(=O)NCC(=O)OCc2c(Cl)cccc2Cl)cc1OC do in these assays?
TDP1 cell noCPT: 15µM*; IL-1B inflam inh: -7; HT1080 IDH1KD tx: 2%; HT1080-NT tox: 12%; TDP1 cell CPT: inconclusive

What do the screens show for `Cc1cc(C)c2c(N)c(C(=O)Nc3ccccc3Br)sc2n1`?
TDP1 cell noCPT: -17%; IL-1B inflam inh: -3; HT1080 IDH1KD tx: -13%; HT1080-NT tox: -1%; TDP1 cell CPT: -29%

How did COC(=O)C1=C(C)N(Cc2ccc(C)cc2)C(=O)/C1=C\c1ccc(O)c(OC)c1 do in these assays?
TDP1 cell noCPT: -29%; IL-1B inflam inh: -60*; HT1080 IDH1KD tx: inconclusive; HT1080-NT tox: inconclusive; TDP1 cell CPT: 2%

Results for CCn1ncc([N+](=O)[O-])c1C(=O)N1CCc2ccccc2C1 ?
TDP1 cell noCPT: 9%; IL-1B inflam inh: 25; HT1080 IDH1KD tx: 0%; HT1080-NT tox: 14%; TDP1 cell CPT: 19%

Results for COc1ccc(CNc2ncnc3ccc(-c4ccc(N(C)C)cc4)cc23)c(OC)c1 ?
TDP1 cell noCPT: inconclusive; TDP1 cell CPT: 23µM*

How did Cc1cc(=O)oc2cc(OCC(=O)N3CCN(c4ccccc4)CC3)ccc12 do in these assays?
TDP1 cell noCPT: 0%; IL-1B inflam inh: 0; HT1080 IDH1KD tx: 9%; HT1080-NT tox: 0%[9.24 µM]; TDP1 cell CPT: -12%

How did CC(C)(C)C1CCc2nc(NC(=O)c3cccc(Cl)c3)sc2C1 (configuration not stated) do in these assays?
TDP1 cell noCPT: 23µM*; TDP1 cell CPT: inconclusive

Results for CC(C)OP(=O)(OC(C)C)C1(O)C(=O)Nc2ccccc21 (configuration not stated) ?
TDP1 cell noCPT: -8%; IL-1B inflam inh: -1; HT1080 IDH1KD tx: 0%; HT1080-NT tox: 0%; TDP1 cell CPT: -12%

How did O=C(CSc1n[nH]c(=O)[nH]c1=O)Nc1cccc(S(=O)(=O)N2CCOCC2)c1 do in these assays?
TDP1 cell noCPT: 7%; IL-1B inflam inh: 5; HT1080 IDH1KD tx: 5%; HT1080-NT tox: 9%; TDP1 cell CPT: 11%

Results for CCCn1c(SCC(=O)Nc2nc3c(s2)CCCC3)nc2c1c(=O)n(C)c(=O)n2C ?
TDP1 cell noCPT: 15µM*; IL-1B inflam inh: 16; HT1080 IDH1KD tx: 2%; HT1080-NT tox: -1%; TDP1 cell CPT: 12µM*

What do the screens show for `Cc1ccc(C)c(S(=O)(=O)N2CCN(C(=O)c3cc(S(=O)(=O)NCc4ccccc4)ccc3C)CC2)c1`?
TDP1 cell noCPT: inconclusive; IL-1B inflam inh: inconclusive; HT1080 IDH1KD tx: -20%; HT1080-NT tox: -1%; TDP1 cell CPT: 23µM*

What do the screens show for `CCOC(=O)CC1=CC(C)(CC(=O)OCC)C(C#N)(C#N)C(N)=C1C#N` (configuration not stated)?
TDP1 cell noCPT: -21%; IL-1B inflam inh: 0; HT1080 IDH1KD tx: 1%; HT1080-NT tox: -7%; TDP1 cell CPT: -19%

What do the screens show for `CCOc1ccccc1NC(C)C(=O)NC(=O)NC1CCCCC1` (configuration not stated)?
TDP1 cell noCPT: -28%; IL-1B inflam inh: 39; HT1080 IDH1KD tx: -3%; HT1080-NT tox: 1%[9.24 µM]; TDP1 cell CPT: 18µM*

How did Nc1c(C(=O)c2ccccc2)sc(Nc2ccc(Cl)c(Cl)c2)c1C(=O)Nc1ccccc1 do in these assays?
TDP1 cell noCPT: 4.1µM*; TDP1 cell CPT: inconclusive
